Active and inactive are the calls of the source. How the source made its calls: active means hit-call score of the fitted dose curve at least 0.9, where 1 is the maximum; inactive means score below 0.9.
Target: Hepatocyte nuclear factor 3-beta (Homo sapiens) (UniProt Q9Y261)
Assay: ATG_FoxA2_CIS: Attagene CIS-FACTORIAL HepG2 Assay for human Forkhead box A2 (FOXA2) (AID 2282942)
Settings: HepG2 cis-reporter transcription factor activity, 24 h; actives raise or lower the signal
Description: ATG_CIS is a cell-based, multiplexed-readout assay that uses HepG2, a human liver cell line, with measurements taken at 24 hours after chemical dosing in a 24-well plate.ATG_FoxA2_CIS is one of 52 assay component(s) measured or calculated from the ATG_CIS assay. It is designed to make measurements of mRNA induction, a form of inducible reporter, as detected with fluorescence intensity signals by Reverse transcription polymerase chain reaction (RT-PCR) and Capillary electrophoresis technology.Data from the assay component ATG_FoxA2_CIS was analyzed into 1 assay endpoint. This assay endpoint, ATG_FoxA2_CIS, was analyzed with bidirectional fitting relative to DMSO as the negative control and baseline of activity. Using a type of inducible reporter, measures of mRNA for gain or loss-of-signal activity can be used to understand the reporter gene at the transcription factor-level as they relate to the gene FOXA2. Furthermore, this assay endpoint can be referred to as a primary readout, because this assay has produced multiple assay endpoints where this one serves a reporter gene function. To generalize the intended target to other relatable targets, this assay endpoint is annotated to the dna binding intended target family, where the subfamily is forkhead box protein.
Human liver HepG2 cells are transiently transfected with multiple reporter transcription units (MRTUs) in 6-well plates using FuGene 6 reagent (Roche; 3 ml FuGene/1 mg DNA). The MRTU constructs are regulated by a cis-regulating element (promoter). […] A major difference between the CIS and TRANS system is that in CIS activities of endogenous TFs are measured, whereas the TRANS assay evaluates changes in activities of exogenous, chimeric NR-Gal4 proteins. […] At the end of 24 hour incubation, total RNA was isolated using TriZol reagent (Invitrogen). The isolated RNA is then reverse-transcribed using oligo(dT) primer and Mo-MLV reverse transcriptase (Invitrogen) with DNAse I (Ambion) treatment for 30 min. The one-tenth of the produced cDNA was amplified by PCR using Taq DNA polymerase (Invitrogen) and two reporter sequence-specific primers. The PCR products were fluorescently labeled by primer extension with 6-arboxyfluorescein (6-FAM) 5'-labeled reporter sequence-specific primer (2 min at 95 C, 20 s at 68 C and 10 min at 72 C) and these products were digested with 5U of HpaI (New England Biolabs) for 2h at 37 C. The fragments were purified using Qiaquick PCR columns (Qiagen), analyzed on an ABI 3130xL genetic analyzer (Applied Biosystems) with peak positions identified by using a set of X-rhodamine (ROX)-labeled MapMarker1000 molecular weight standards (BioVentures). The raw capillary electrophoresis data was processed using Attagraph software (Attagene).

Chain of Hepatocyte nuclear factor 3-beta (Homo sapiens) (Q9Y261 whole entry, looked up): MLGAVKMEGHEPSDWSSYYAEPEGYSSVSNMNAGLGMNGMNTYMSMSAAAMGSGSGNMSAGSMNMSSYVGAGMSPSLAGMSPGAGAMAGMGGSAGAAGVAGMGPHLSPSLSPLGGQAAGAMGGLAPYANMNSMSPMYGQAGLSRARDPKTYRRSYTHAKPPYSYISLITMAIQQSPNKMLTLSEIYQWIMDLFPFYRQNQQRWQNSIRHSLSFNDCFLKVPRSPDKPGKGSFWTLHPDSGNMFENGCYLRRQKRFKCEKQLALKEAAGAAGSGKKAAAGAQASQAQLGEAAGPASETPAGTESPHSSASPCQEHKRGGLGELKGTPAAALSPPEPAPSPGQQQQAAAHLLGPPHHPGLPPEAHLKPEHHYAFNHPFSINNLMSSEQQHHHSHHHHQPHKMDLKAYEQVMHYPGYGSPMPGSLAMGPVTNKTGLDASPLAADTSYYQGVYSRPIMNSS

Row | SMILES | outcome | AC50
1 | C[C@]12CC[C@H]3C(=CCc4cc(O)ccc43)[C@@H]1CCC2=O | inactive | 
2 | Brc1nc2ccccc2s1 | inactive | 
3 | O=C1c2ccccc2C(=O)c2c(Cl)cccc21 | inactive | 
4 | CCN=C1C=CC(=C(c2ccc(N(CC)CC)cc2)c2ccc(N(CC)CC)cc2)c2ccccc21 | inactive | 
5 | CC(C)OC(=O)COc1ccc(Cl)cc1Cl | inactive | 
6 | C=CCOC(=O)CC(C)C | inactive | 
7 | O=C(O)CCC(F)(F)C(F)(F)C(F)(F)F | inactive | 
8 | CCCCOC(=O)[C@H](C)O | inactive | 
9 | CO[Si](CCCOCC1CO1)(OC)OC (stereo not given) | inactive | 
10 | O=C(O)C(F)(F)C(F)(F)C(F)(F)C(F)(F)C(F)(F)C(F)(F)C(F)F | inactive | 
11 | Cc1cc(=O)[nH]c(C(C)C)n1 | inactive | 
12 | CCc1cc(Cc2cc(CC)c(N)c(CC)c2)cc(CC)c1N |  | 33.4 µM (active)
13 | OC(O)C(F)(F)C(F)(F)F | inactive | 
14 | CCc1cccc(C)c1N(C(=O)C(=O)O)C(C)COC (stereo not given) | inactive | 
15 | CO[Si](C)(CCC(F)(F)C(F)(F)C(F)(F)C(F)(F)C(F)(F)C(F)(F)F)OC | inactive | 
16 | O=C(c1ccccc1)c1ccc(O)cc1O | inactive | 
17 | O=C(O)C(F)(F)C(F)(F)C(F)(F)OC(F)(C(F)(F)F)C(F)(F)F | inactive | 
18 | CCOC(OCC)OCC | inactive | 
19 | CCCC(=O)OCC(COC(=O)CCC)OC(=O)CCC | inactive | 
20 | Cc1cccc(C)n1 | inactive | 

Row | SMILES | outcome | AC50
21 | O=C(c1ccccc1)c1ccc(Cl)cc1 | inactive | 
22 | CCN(CCO)S(=O)(=O)C(F)(F)C(F)(F)C(F)(F)C(F)(F)C(F)(F)C(F)(F)C(F)(F)C(F)(F)F | inactive | 
23 | c1ccc(C[P+](c2ccccc2)(c2ccccc2)c2ccccc2)cc1 | inactive | 
24 | NC(O)(C(F)(F)F)C(F)(F)F | inactive | 
25 | CSc1ccc(Cl)cc1 | inactive | 
26 | CCCCCCCC/C=C\CCCCCCCC(=O)N(C)CC(=O)O | inactive | 
27 | CC1=CCC(=O)O1 | inactive | 
28 | COc1ccccc1C=O | inactive | 
29 | Nc1cc([N+](=O)[O-])cc(Cl)c1O | inactive | 
30 | CCCCC(CC)COC(=O)c1ccc(N(C)C)cc1 (stereo not given) | inactive | 
31 | OCC(F)(F)C(F)(F)C(F)(F)CO | inactive | 
32 | O=C(F)C1(F)C(F)(F)C(F)(F)C(F)(F)C(F)(F)C1(F)F | inactive | 
33 | O=S(=O)(O)c1ccc(Cl)cc1 | inactive | 
34 | OCC(F)(F)C(F)(F)C(F)(F)C(F)(F)C(F)(F)C(F)(F)CO | inactive | 
35 | O=C(O)CCC(F)(F)C(F)(F)C(F)(F)C(F)(F)C(F)(F)C(F)(F)C(F)(F)F | inactive | 
36 | CCN(CC)c1ccc(N=Nc2ccccc2)cc1 |  | 26.9 µM (active)
37 | CCCCCCCCCCCC(=O)Cl | inactive | 
38 | C=CC(=O)OCCC(F)(F)C(F)(F)C(F)(F)C(F)(F)F | inactive | 
39 | OCCC(O)CO (stereo not given) | inactive | 
40 | CCN(CC)c1ccc(C=O)cc1 | inactive | 
